What follows are molecules tested against Glucose transporter (Leishmania mexicana) (UniProt O61059) (assay: ST_JUDE_LEISH: Cytotoxicity at 2uM final concentration against transgenic Leishmania Mexicana promastigotes LmGT2 that are glucose transport deficient and complemented with the L. Mexicana glucose transporter 2. Activity is measured by DNA content using SYBR green in vitro).
Type: functional

| SMILES | inhibition [%] |
| --- | --- |
| CC(C)N1CCN(C(CN2CCN(CCCOc3ccc(-c4ccccc4)cc3)CC2)c2ccc(F)cc2)CC1 (stereo not given) | 103 |
| Cc1ccc(S(=O)(=O)N(C)c2ccccc2C(=O)Nc2ccccc2Oc2ccccc2)cc1 | -3.37 |
| c1cc(CNCCc2ccncc2)cc(-c2cccc(-c3nc4ccccc4[nH]3)c2)c1 | 10 |
| O=C(Nc1ccc(F)c(C(F)(F)F)c1)NC1CCN(CCCCCNC(=O)C2CC2c2ccc(Cl)c(Cl)c2)CC1 (stereo not given) | 4.44 |
| c1ccc(CNc2nc(NCCc3c[nH]cn3)nc(N3CCCC4CCCCC43)n2)cc1 (stereo not given) | -1.46 |
| COc1cc(Cc2cnc(N)nc2N)cc(OC)c1OCCCCCN1C(=O)c2ccccc2C1=O | 0.36 |
| COc1ccccc1-n1c(SCC(=O)c2ccc3c(c2)CC(=O)N3C)nnc1-c1cccs1 | 13.3 |
| Oc1ccc(CCNc2nc(N/N=C/c3ccc(Cl)cc3)nc(N3CCNCC3)n2)cc1 | 0.33 |
| Nc1nc(N)c2c(Cl)c(N3CCOCC3)ccc2n1 | 34.6 |
| COc1ccc2ncn(-c3ccc(C(N)=O)c(OCc4ccccc4C(F)(F)F)c3)c2c1 | -3.42 |
| CCCCNCC(O)COc1ccccc1-c1ccc(N/N=C/c2cccc3ccccc23)nn1 (stereo not given) | 1.78 |
| CCOc1cc(C(=O)NCc2cc(Cl)cc(Cl)c2)ccc1-c1nc2cc(Cl)ccc2[nH]1 | 1.11 |
| CCNc1cc(C(=O)N[C@@H](Cc2ccccc2)[C@H](O)CNC2(CCC(C)C)CC2)cc(N2CCCCS2(=O)=O)c1 | -0.78 |
| Cc1cccc2nc(-c3ccc(-c4cccc(NC(=O)CN5CCN(C)CC5)c4)s3)[nH]c12 | 2.66 |
| COc1ccc2nccc(N3CCC(CCNCc4cc5c(cn4)OCCO5)CC3)c2c1 | 4.48 |
| NC1=NC(c2ccccc2)N(OCc2ccccc2)C(N)=N1 (stereo not given) | 0.06 |
| O=C1Nc2ccccc2/C1=N/NC(=S)N1CCOCC1 | 0.09 |
| Cc1cc(N[C@@H](Cc2ccccc2)C(=O)NCc2cccs2)nc(NCC2CCCCC2)n1 | -0.41 |
| COc1ccc(NC(=O)c2ccc(C=Cc3ccc(C(F)(F)F)cc3)cc2)cc1N1CCN(C)CC1 | -0.41 |
| CC(C)C(=O)NC(NC(=S)Nc1ccc(Br)cc1)C(Cl)(Cl)Cl (stereo not given) | -0.89 |

| SMILES | inhibition [%] |
| --- | --- |
| O=C(CC1CCCCC1)NCC(NCCCNc1cc(=O)c2ccccc2[nH]1)c1cc(Br)cc(Br)c1 (stereo not given) | 2.63 |
| CCOC(=O)/C(=N\OC(C)(C)C(=O)NCc1ccc(O)c(O)c1)c1csc(NC(c2ccccc2)(c2ccccc2)c2ccccc2)n1 | -1.17 |
| O=C(CNC(=O)c1ccc(O)cc1)Nc1cccc(-c2cccc(-c3nc4cc(C(F)(F)F)ccc4[nH]3)c2)c1 | 2.15 |
| Cc1cc(NCCCOc2ccc(Cl)cc2)nc(NCc2ccccc2)n1 | 7.19 |
| CC(C)(C)OC(=O)N(Cc1cc(-n2nnnc2C(F)(F)F)ccc1O)[C@H]1CCCN(C(=O)OC(C)(C)C)[C@H]1c1ccccc1 | -3.2 |
| CCC(=O)c1ccc(-c2ccc(=O)n(CC(=O)N(CCN(CC)CC)Cc3ccc(-c4ccc(C(F)(F)F)cc4)cc3)n2)cc1 | -1.47 |
| CS(=O)(=O)c1ccc2c(c1)CCN(CCC1CCC(NC(=O)c3cc4cccc(Br)c4[nH]3)CC1)CC2 (stereo not given) | 1.11 |
| CC(C)COc1ccc(Cl)cc1Cc1nc(-c2nc3ccc(CN4CCCCC4)cc3[nH]2)co1 | 2.91 |
| O=C(NCCN1CCCC1)c1cccc(-c2ccc(-c3nc4ccccc4[nH]3)cc2)c1 | 4.26 |
| COc1ccccc1-c1[nH]c2ccccc2c1CN1CCC(c2c(C)cccc2C)CC1 | 11 |
| Cc1cc(=NN=Cc2cccc(Cl)c2)c2ccc(F)cc2[nH]1 | 1.04 |
| CC(C)(C)c1ccc(-c2ccccc2CNC(=O)c2cccc(O)c2)cc1 | 7.1 |
| Oc1ccccc1CN(CCCN(Cc1ccccn1)Cc1ccccc1O)Cc1ccccn1 | 4.96 |
| COc1ccc(C(=O)N2CCC3(CC2)C(=O)N(CC(=O)NCC2CCCCC2)CN3c2ccccc2)cc1 | 3.35 |
| CCc1cccc(-c2cc(N)n(C)c3nc(N)nc(=O)c2-3)c1 | -1.13 |
| CCCc1cc(Cc2cnc(N)nc2N)cc(CC)c1O | 0.25 |
| Cc1cc(NC(=O)c2coc3cc(F)c(N4CC(C)N(C)C(C)C4)cc23)cnc1-c1ccc(C#N)cc1 (stereo not given) | -1.53 |
| c1ccc2[nH]c(-c3ccc(-c4ccc(CN5CCC(N6CCCCC6)CC5)cc4)s3)nc2c1 | -1.09 |
| CCc1ccc(NC(=O)c2cccc(CN3CCCN(Cc4ccc(OC)cc4)CC3)c2)cc1 | 0.16 |
| Cc1ccc(C2CC(=O)CC(c3ccccn3)C2[N+](=O)[O-])cc1 (stereo not given) | -0.46 |

From ChEMBL document CHEMBL3433997, “St. Jude Leishmania screening dataset” (2016)
